Assay results reported in PubChem BioAssay (NCI).
The panel holds about 83,000 compounds, 20% with a hit somewhere; the sample as a whole holds those more often.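 Values shown are percent growth following 48 h exposure of cells in 96-well plates to a single concentration of compound; below 10 was considered active.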 Unmarked numbers belong to inactive results. Active and inactive are the calls of the source.

Tested on: HL-60(TB) leukemia
Assay: NCI-60 one-dose screen, 48 h (100 = growth as untreated, 0 = no growth, -100 = all killed)
Conditions: 10 µM unless noted

Structure (SMILES) | growth
COc1ccc(-c2cc(-c3cccnc3)nc3sc(C(=O)Nc4ccccc4)c(N)c23)cc1OC | 60.2%
[N-]=[N+]=NCc1ncc(-c2ccc(C(F)(F)F)cc2)c(NC2CCCCCC2)n1 | 43.4% [50 µM]
CCc1c(C)c2ccc(O)c(-c3cc(-c4ccccc4)c(C#N)c(=O)[nH]3)c2oc1=O | 109%
Cc1cc(C)nc(SC2=C(Nc3ccc(O)cc3)C(=O)N(Cc3ccccc3)C2=O)n1 | 60.6% [40 µM]
O=C(N/N=C1\SCC(=O)N1c1ccccc1)c1cc(-c2cc3ccccc3o2)nn1-c1ccccc1 | 112%
CCCCC(CC#N)(CCC)CCC | 104%
CC1(C)COC(=S)N1 | 80.3%
COc1ccccc1/C=C/C(=O)CCC(=O)O | 88.3%
CN(C)CCNC(=O)c1cc2c3cc(Cl)ccc3[nH]c2c2ncccc12 | -64.8% (active)
COC(=O)CC(=O)C(=O)OC | 100%
Cc1ccc(/C=C2\C(=O)N(C)c3ccc(S(=O)(=O)Nc4ccc(C(C)(C)C)cc4)cc32)s1 | 93.1%
CCC(c1cccc(O)c1)C(CC)c1cccc(O)c1 (stereo not given) | 20.7%
Cc1cc(C)nc(SC2=C(Nc3cc(Cl)ccc3O)C(=O)N(Cc3ccccc3)C2=O)n1 | 85.3% [30 µM]
CC1(C)N=C(N)N=C(N)N1c1cc(Cl)ccc1Cl | 53.7%
COc1cc(C(=O)N(C(C)C)C2CCCCC2)cc(OC)c1OC | 96.7%
COc1ccc2nc3ccccc3c(NCc3ccc(C)cc3)c2c1 | 0.0372% (active)
COc1ccc(NC(N)=NCCCOc2ccc(F)cc2)cc1 | 87.7%
C=CCN1C(=O)/C(=C\c2ccc3c(c2)CCC3)SC1=S | 79%
N#Cc1ccc(NC2c3ccccc3CC2O)cc1 (stereo not given) | 78.7%
Cc1ccc(C(=O)Nc2ccccc2N)cc1 | -19.5% (active)

Structure (SMILES) | growth
COc1cc2cc(Oc3ccc(NC(=O)Nc4ccc(Cl)c(Cl)c4)cc3)c(C)nc2cc1OCCN1CCCCC1 | 44.1%
COc1ccc(/C=N/C2=C(C#N)C(c3ccccc3)c3c(ccc4ccccc34)O2)cc1 (stereo not given) | -18.1% (active)
O=C(NNc1ccccc1)c1ncc[nH]1 | 7.71% (active)
CCOc1ccccc1C(=O)N1CCN(c2cc(Cl)cc(Cl)c2)CC1 | -59% (active)
Cc1ccc(C(=O)NN2C(=O)CSC2c2cccc([N+](=O)[O-])c2)cn1 (stereo not given) | 82.7%
COc1cc(OC)c(Cl)cc1N | 131%
C/C=C/C/C=C/[C@H](C)C[C@H](O)[C@@H]1C[C@@H]2O[C@H]2/C=C/[C@@H]2OC(C)(C)O[C@H]2/C=C/C[C@H](C)CC(=O)O1 | 31.2%
Cc1ccc2c(c1)c1nc3cc(C)c(C)cc3nc1n2CCN(C)C | 11%
CN1CCN(c2nc(-c3ccncc3)nc3sc4c(c23)CCCCCC4)CC1 | 88.3%
COc1cc2ccc(C(C)=O)cc2cc1OC | 133%
CCC(=O)c1cc([N+](=O)[O-])c(Br)s1 | 34%
Cc1ccc(NC(=S)NNC(=S)Nc2ccc(C)cc2)cc1 | 44.7%
N#CC1=C(N2CCOCC2)NC2c3ccccc3Sc3ccccc3N2C1=N (stereo not given) | 89.8%
Cc1nc(/N=C(\N)NC(=O)Nc2ccccc2Cl)sc1C | 3.77% (active)
C1CCC(C(CC2CCCCN2)C2CCCCC2)CC1 (stereo not given) | 11.1%
CC1(C)OC2=C(CC1Br)C(=O)C(=O)c1ccccc12 (stereo not given) | -8.14% (active)
C#CC#CC#CC#CC#CC#CC#CC#CCC1OC[C@H](COC(=O)O[C@@H](C(=O)O[C@H]2C[C@@]3(O)[C@@H](OC(=O)c4ccccc4)[C@@H]4[C@]5(OC(C)=O)CO[C@@H]5C[C@H](O)[C@@]4(C)C(=O)[C@H](OC(C)=O)C(=C2C)C3(C)C)[C@@H](NC(=O)c2ccccc2)c2ccccc2)O1 (stereo not given in full) | 8.1% (active)
Fc1cnccc1-c1nc2ccc3[nH]ncc3c2c2c1CCCC2 | 16.9%
COC(=O)c1c2c(c(C)[n+]([O-])c1C)C(=O)C=C(NCc1cccc(Cl)c1)C2=O | -31.8% (active)
CC(C)(C)c1cc(C(=O)N2CCC(C(=O)NCCN)CC2)cc(C(C)(C)C)c1 | 90.5%
